About 83,000 compounds went through this panel and 20% of them were active in at least one assay; those are over-represented in the sample as a whole.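 Percent growth is the endpoint: 0 to 100 indicates growth inhibition (40 means 60% inhibition), 0 means no net growth, and negative values indicate cell death.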 Unmarked numbers belong to inactive results. Calls of active or inactive are those of the source. How the source made its calls: active means growth percent below 10; inactive means the rest.
Columns and labels:
Test in all cases: NCI-60 one-dose screen, 48 h (100 = growth as untreated, 0 = no growth, -100 = all killed)
Details in all cases: 10 µM unless noted
DU-145 prostate = system: DU-145 prostate
K-562 leukemia = system: K-562 leukemia
MALME-3M melanoma = system: MALME-3M melanoma
MDA-MB-231 breast = system: MDA-MB-231 breast
RXF 393 renal = system: RXF 393 renal
SF-268 CNS = system: SF-268 CNS
SF-295 CNS = system: SF-295 CNS
SF-539 CNS = system: SF-539 CNS
UACC-257 melanoma = system: UACC-257 melanoma
M14 melanoma = system: M14 melanoma
HCT-15 colon = system: HCT-15 colon
HT29 colon = system: HT29 colon
SNB-75 CNS = system: SNB-75 CNS
SNB-19 CNS = system: SNB-19 CNS
U251 CNS = system: U251 CNS
PC-3 prostate = system: PC-3 prostate
SK-MEL-5 melanoma = system: SK-MEL-5 melanoma
UACC-62 melanoma = system: UACC-62 melanoma
LOX IMVI melanoma = system: LOX IMVI melanoma
SK-MEL-28 melanoma = system: SK-MEL-28 melanoma

| SMILES | growth (DU-145 prostate) | growth (K-562 leukemia) | growth (MALME-3M melanoma) | growth (MDA-MB-231 breast) | growth (RXF 393 renal) | growth (SF-268 CNS) | growth (SF-295 CNS) | growth (SF-539 CNS) | growth (UACC-257 melanoma) | growth (M14 melanoma) | growth (HCT-15 colon) | growth (HT29 colon) | growth (SNB-75 CNS) | growth (SNB-19 CNS) | growth (U251 CNS) | growth (PC-3 prostate) | growth (SK-MEL-5 melanoma) | growth (UACC-62 melanoma) | growth (LOX IMVI melanoma) | growth (SK-MEL-28 melanoma) |
| --- | --- | --- | --- | --- | --- | --- | --- | --- | --- | --- | --- | --- | --- | --- | --- | --- | --- | --- | --- | --- |
| Oc1c(CN2CCCC2)cc(COCc2ccc(Br)cc2)c2cccnc12 | 22.7% | 8.51% (active) | -3.92% (active) | 5.06% (active) | 20% | 10.8% | 13% | -23.5% (active) | -29.5% (active) | -3.51% (active) | -39.6% (active) | 55% | 24.5% | 23.2% | -7.1% (active) | 14.4% | -15.1% (active) | -22.4% (active) | -14.1% (active) | 24.2% |
| O=C(Nc1cccc(C(F)(F)F)c1)Nc1cccc(C(F)(F)F)c1 | 25% | 11.5% | -17.1% (active) | -34.8% (active) | 22.7% | 22.7% | 4.86% (active) | 19.5% | -32.9% (active) | 13% | 10.7% | 3.56% (active) | 11.1% | 10.7% | -15.3% (active) | 6.31% (active) | -72.5% (active) | 10.6% | 8.64% (active) | 26.8% |
| N=C1CCC(=N)c2c1c(O)c1ccccc1c2O | 106% | 65.1% | 135% | 89.6% | 79.6% | 85.4% | 102% | 171% | 101% | 118% | 108% | 101% | 87.2% | 103% | 100% | 80.3% | 126% | 102% | 81.9% | 106% |
| N#C/C(=C\c1ccc2c(c1)OCO2)n1nnc2cc(F)c(F)cc21 | 36.7% | 18% | 70.8% | 80.1% | 32.3% | 74.3% | 102% | 84.5% | 75% | 57% | 40.5% | 30.3% | 20.6% | 82.3% | 83.8% | 51.4% | 75.5% | 47.6% | 57.3% | 92.5% |
| c1c[nH]c(CNC2CCCCC2)c1 | 106% | 103% | 106% | 129% | 119% | 101% | 105% | 114% | 119% | 104% | 104% | 105% | 108% | 119% | 102% | 81.6% | 118% | 110% | 89.7% | 120% |
| COc1ccc(OC)c2c1[nH]c(=O)c1c3ncccc3cn21 | 26.3% | 32% | 60.2% | 41.4% | 12.7% | 34.2% | -3.56% (active) | 37.2% | 37.4% | 39.7% | 22.8% | -9.43% (active) | 59.7% | 30.3% | 22.5% | 33.6% | 33.3% | 23.4% | 8.59% (active) | 64.3% |
| Nc1n[nH]c(-c2cc(Cl)ccc2O)c1-c1ccccc1 | 106% | 67.9% | 82.2% | 78% | 86.4% | 92.3% | 102% | 94.6% | 98.5% | 93.8% | 78.5% | 102% | 86% | 102% | 89.2% | 81% | 92.2% | 66.6% | 79.6% | 122% |
| O=C(O)CN1C(=O)CCC1=O | 109% | 111% | 104% | 90.7% | 111% | 99.8% | 99.1% | 99% | 104% | 111% | 103% | 90.6% | 95.3% | 108% | 105% | 108% | 103% | 108% | 102% | 107% |
| Cn1cc(-c2csc(-c3ccccc3)n2)c2cccnc21 | -61.4% [100 µM] (active) | 1.43% [100 µM] (active) | -44.2% [100 µM] (active) | -42.7% [100 µM] (active) | -37.4% [100 µM] (active) | -18.3% [100 µM] (active) | -47.2% [100 µM] (active) | -71% [100 µM] (active) | -27.7% [100 µM] (active) | -76.6% [100 µM] (active) | -40.3% [100 µM] (active) | -67.5% [100 µM] (active) | -15.9% [100 µM] (active) | -50.2% [100 µM] (active) | -33.8% [100 µM] (active) | -16.9% [100 µM] (active) | -83.2% [100 µM] (active) | -62.7% [100 µM] (active) | -54.3% [100 µM] (active) | -57.4% [100 µM] (active) |
| Cn1c(-c2c(N)n(Cc3cccnc3)c3nc(C#N)c(C#N)nc23)nc2ccccc21 | 95.7% | 51.1% | 53.5% | 89.2% | 65.9% | 98.8% | 110% | 64.7% | 102% | 91.1% | 94.5% | 92.1% | 96.6% | 103% | 94.3% | 66% | 89.2% | 89.8% | 97.4% | 113% |
| N#Cc1c(N)nn(C(=O)c2ccc(NC(=O)c3ccccn3)cc2)c1-c1ccc(Cl)cc1 | 3.96% (active) | 34.2% | -17.5% (active) | 61.1% | 54% | -8.49% (active) | 54.9% | -27.8% (active) | 48% | 17.1% | 32.9% | 18.1% | 27.3% | 23.4% | -39.2% (active) | 15.5% | 25% | 43.1% | 30.5% | 70.4% |
| O=c1oc2ccccc2c(Cl)c1Cl | 107% | 37.2% | 58.5% | 62.6% | 66.6% | 86.5% | 106% | 81.3% | 40% | 17.1% | 38.9% | 105% | 82.4% | 91.7% | 49.1% | 101% | 46.1% | 74.7% | 10.5% | 72.4% |
| N#Cc1c(-c2cccc(Cl)c2)cc(-c2cccc(F)c2)[nH]c1=O | 98.6% | 85.5% | 99.9% | 89.9% | 88.7% | 95.6% | 91.2% | 94.3% | 102% | 101% | 90.2% | 107% | 85.8% | 91.1% | 86.7% | 85.3% | 89.4% | 76.8% | 89.6% | 97.9% |
| COc1ccc2c(c1)C(=O)/C(=C/c1cccc(OCC(=O)Nc3nc(C)c(C)s3)c1)O2 | -76.3% (active) | -72.2% (active) | -58% (active) | -25.1% (active) | -57.2% (active) | -45.5% (active) | -82.7% (active) | -80.6% (active) | 37% | -44.4% (active) | 12.3% | -82.2% (active) | -95.3% (active) | 80.6% | 0% (active) | -85.4% (active) | 40.4% | 47.1% | -63.9% (active) | 11.2% |
| Cc1ccc2nc(NC(=O)CSc3nc(-c4ccccc4)c(C#N)c(=O)n3Cc3ccccc3)sc2c1 | 103% | 73.3% | 78.6% | 82.5% | 75.8% | 92.1% | 95.3% | 90.4% | 98.3% | 88.1% | 96.6% | 105% | 63.5% | 78.3% | 87.8% | 71.9% | 83.1% | 53.5% | 83.1% | 79.1% |
| O=C1Nc2ccccc2/C1=C/c1cn(C(=O)c2c(Cl)cccc2Cl)c2ccccc12 | 59.3% | 45.7% | 117% | 55.1% | -4.11% (active) | 56.6% | 44.5% | 67.4% | 79.2% | 66.2% | 31% | 69.7% | 54.7% | 68.7% | 35.8% | 41.7% | 63.1% | 36.7% | 48.4% | 81.5% |
